Results on 36 compounds are retold here after PubChem BioAssay.

Structures are written as SMILES. Activity calls are given as the source filed them.

The first experiment in a line: plasmodial surface anion channel blockers, osmotic lysis – cell-based, P. falciparum Indochina, OD700, 18 h, primary screen (AID 1157). As to conditions: P. falciparum Indochina infected erythrocytes, osmotic lysis OD700, 18 h; higher = more signal, called active from +8 up or from −8 down.
For the compound `C=CCOC(=O)[C@H]1[C@@H]2C(=O)O[C@@H](c3ccccc3)[C@@H](c3ccccc3)N2[C@@H](c2ccc(OCCOC(=O)[C@H]3C[C@H]4C(=O)N5CCC[C@H]5C(=O)N4[C@H]3c3cccc(OCCO)c3)cc2)[C@]12C(=O)Nc1ccc(I)cc12`, the z-score was 0.131 (inactive).

On to `CC(C)CN1CCc2nc(-c3ccccc3)c3c(c2CC1)CO[C@@H](C)C3`, for which the z-score is -0.142 (inactive).

With `CC(C)OC(=O)C=C1C[C@@H](c2ccc(C#N)cc2)O[C@@H](c2ccc(C#N)cc2)O1`, the z-score is 0.439 (inactive). On the same count and under the same terms, the same measure for `C=CC[C@@H]1C=C[C@H](ON=C[C@@H](OC)[C@H](C)C=CCC(=O)OC)[C@@H](CO)O1`: 0.465 (inactive); for `CN1C(=O)C2C(C1=O)C1C=C(CCCO)C2C(c2ccc(CN3CCCC3)cc2)N1C` (stereo not drawn): 0.378 (inactive); for `COCC(=C=CC[C@@H](O)c1ccccc1OCCO)CCO`: 0.16 (inactive). As to `COCCOC(=O)N1C(=O)[C@@]2(c3cc(C#CCNC(N)=O)ccc31)[C@H](c1ccc(O)cc1)N1[C@H](c3ccccc3)[C@H](c3ccccc3)OC(=O)[C@H]1[C@@H]2C(=O)N1CCCCCCC1`, the z-score is 0.411 (inactive). Same read-out and setting: for `C=C(/C(=C/C[C@H](OC(=O)c1ccncc1)c1ccc(OCCO)cc1)c1cnc2ccccc2c1)C(C)C` the value was 0.724 (inactive); for `Cc1cc2c(c(=O)o1)[C@H](O)[C@H]1O[C@H]1C2=O`, 0.0033 (inactive); for `COC(=O)[C@@H]1CC[C@H](C)[C@@H](c2ccc(C)cc2)N1C(=O)c1ccc(C=NOC[C@@H](O)COCc2ccco2)cc1`, 1.05 (inactive). As to `CO[C@@H]1COC(=O)[C@H](C)NC(=O)[C@@H](C)COC(=O)CCC[C@H]1C`, the z-score is 0.516 (inactive). Same read-out and setting: for `CC(C)c1ccc(NN2C(C(O)c3ccc4c(c3)OCO4)C=CC3C(=O)N(c4ccccc4)C(=O)C32)cc1` (stereo not drawn) the value was 0.778 (inactive); for `CCOC(=O)[C@H](Cc1ccccc1)NC(=O)CCC1CC(OC(=O)NCc2ccc3c(c2)OCO3)CC2(CCCC(COC(=O)NCc3ccccc3)O2)O1` (stereo partly drawn), 0.565 (inactive); for `CC(C)(C)OC(=O)CC[C@]1(C(=O)NCc2ccccc2)N=C(c2ccc(OCCCO)cc2)O[C@H]1c1ccccc1`, 0.887 (inactive).

`Cc1ccc(C2CC=C(C(=O)O)CN2S(=O)(=O)c2ccc(C)cc2)cc1` (stereo not drawn): the z-score is 0.98 (inactive). Regarding `CC[C@@H](c1ccccc1)n1c(=O)n2n(c1=O)[C@H]1[C@H](O)[C@@H]3O[C@@H]3C(=NOCC=C(C)CCC=C(C)C)[C@H]1CC2`, the z-score was 0.355 (inactive). On the same count and under the same terms, for `CC(CCC(=O)OC[C@H]1O[C@H](C#Cc2ccccc2)C=C[C@@H]1Oc1ccc(C)cc1)=NOC[C@@H](O)COCc1ccco1` the value was 1.18 (inactive).

A further experiment is described as follows: S6 kinase pathway phospho-S6 level changes – cell-based, A549, cytoblot, luminescence, serum-stimulated, primary screen (AID 1158).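 Note: serum-stimulated A549 lung adenocarcinoma cells; signal is phosphorylated S6 detected by cytoblot immunostaining with HRP secondary.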 As to conditions: 5 h, higher = more signal.
On to `COc1ccc([Si](C)(C)[C@@H]2[C@@H](CCO)O[C@]3(C(=O)N(Cc4ccc(NC(C)=O)cc4)c4ccccc43)[C@H]2C)cc1`, for which the z-score amounted to 0.339. On the same count and under the same terms, the same measure for `CCCCC(=C=CC[C@H](O)c1ccccc1OCCO)C[C@H](O)COCc1ccccc1`: -0.424. Regarding `COC(=O)[C@H]1COC(c2ccc(OCCCO)cc2)=N1`, the z-score was -0.0797.

Regarding `CC(C)C[C@@H]1NC(=O)[C@H]2C[C@@H](C(=O)NCCCCCCN(C)C)[C@@H](c3cccc(OCCO)c3)N2C1=O`, the z-score amounted to 0.0695. Same read-out and setting: the same measure for `O=C1O[C@@H](c2ccccc2)[C@@H](c2ccccc2)N2[C@@H](c3ccccc3OCCO)[C@]3(C(=O)Nc4ccc(C#CCCO)cc43)[C@@H](C(=O)O)[C@H]12`: 1.47. `CC(C)NC(=O)[C@@]1(C)c2ccccc2C(=O)N(Cc2cc(F)cc(C(F)(F)F)c2)[C@H]1c1ccc(CO)cc1` yielded a z-score of -0.191. On the same count and under the same terms, the same measure for `O=C1O[C@@H](c2ccccc2)[C@@H](c2ccccc2)N2[C@@H](c3ccc(OCCO)cc3)[C@]3(C(=O)Nc4ccccc43)[C@@H](C(=O)N3CCN(c4ncccn4)CC3)[C@H]12`: -0.183; for `CCc1cc2c(nc1CC)CCN(CCC(C)=NOC[C@@H](O)[C@H]1O[C@@H]3OC(C)(C)O[C@@H]3[C@H]1O)C2`: -0.512; for `C=CC[C@@H]1C=C[C@H](ON=C(C)CCN2CCc3nc(CC)c(CC)cc3C2)[C@@H](CO)O1`: -1.15. On the same count and under the same terms, for `CN(C)CCCNC(=O)[C@@H]1c2ccccc2C(=O)N(Cc2cc(F)cc(C(F)(F)F)c2)[C@H]1c1ccc(CO)cc1` the value was 0.269.

In the case of `O=C1[C@H]2[C@H]3[C@H](O)[C@H](O)CC(=NOC[C@@H](O)COCc4ccco4)[C@H]3CC[C@H]2C(=O)N1c1cccc(Oc2ccccc2)c1`, the z-score is 0.404. In turn, `CS(=O)(=O)CCOC(=O)C1=CC(CCCO)=CC(c2cccs2)N(Cc2cccc(OC(F)(F)F)c2)C=C1C(=O)OCCS(C)(=O)=O` (stereo not drawn) displayed a z-score of -0.0175. The same measure, in the same setting: for `CC(CCC(=O)OC[C@H]1O[C@H](C#Cc2ccccc2)C=C[C@@H]1Oc1ccc(C)cc1)=NO[C@@H](C)c1cn([C@H](CO)Cc2ccccc2)nn1` the value was 0.672; for `COc1ccc(O[C@H]2C=C[C@@H](c3ccccc3)O[C@@H]2COC(=O)CCC(C)=NO[C@@H](C)c2cc(-c3c(C)cc(C)cc3C)no2)cc1`, -0.0348; for `CC(C)[C@@H](OCc1ccccc1)[C@H](C)C=NO[C@H](C)c1cn([C@H](CO)Cc2ccccc2)nn1`, 1.99. Same read-out and setting: the same measure for `COc1cccc([C@H]2Oc3ccc(OC)cc3C(=NOC(C)CN3CCCc4nc(C)c(C)cc43)[C@@H]2O)c1` (stereo partly drawn): -0.912; for `O=C1C[C@@H](O)[C@@H](O)[C@@H]2[C@@H]3C(=O)N(C4CCCCC4)C(=O)[C@@H]3CC[C@H]12`: 0.403. Same read-out and setting: the same measure for `COc1ccc([Si](C)(C)[C@H]2[C@H](CC(=O)N3CCC[C@H]3CO)O[C@@]3(C(=O)N(Cc4cccc(N5C(=O)COc6ccccc65)c4)c4ccccc43)[C@@H]2C)cc1`: 1.03; for `CC(C)NC(=O)[C@@]1(c2ccc([N+](=O)[O-])cc2)CC(=O)N(CC23CC4CC(CC(C4)C2)C3)[C@@H]1c1ccc(CO)cc1I`: 0.018; for `C=CCOC(=O)[C@H]1[C@@H]2C(=O)O[C@@H](c3ccccc3)[C@@H](c3ccccc3)N2[C@@H](c2ccc(OCCOC(=O)[C@H]3C[C@H]4C(=O)N5CCC[C@H]5C(=O)N4[C@H]3c3cccc(OCCO)c3)cc2)[C@]12C(=O)Nc1ccc(I)cc12`: -0.0041. `CC(C)CN1CCc2nc(-c3ccccc3)c3c(c2CC1)CO[C@@H](C)C3` returned a z-score of -0.528. The same measure, in the same setting: the same measure for `CC(C)OC(=O)C=C1C[C@@H](c2ccc(C#N)cc2)O[C@@H](c2ccc(C#N)cc2)O1`: -0.342; for `C=CC[C@@H]1C=C[C@H](ON=C[C@@H](OC)[C@H](C)C=CCC(=O)OC)[C@@H](CO)O1`: -0.782. The same measure, in the same setting: the same measure for `CN1C(=O)C2C(C1=O)C1C=C(CCCO)C2C(c2ccc(CN3CCCC3)cc2)N1C` (stereo not drawn): 0.318; for `COCC(=C=CC[C@@H](O)c1ccccc1OCCO)CCO`: 0.613. Same read-out and setting: for `COCCOC(=O)N1C(=O)[C@@]2(c3cc(C#CCNC(N)=O)ccc31)[C@H](c1ccc(O)cc1)N1[C@H](c3ccccc3)[C@H](c3ccccc3)OC(=O)[C@H]1[C@@H]2C(=O)N1CCCCCCC1` the value was 0.0352; for `C=C(/C(=C/C[C@H](OC(=O)c1ccncc1)c1ccc(OCCO)cc1)c1cnc2ccccc2c1)C(C)C`, -0.288; for `Cc1cc2c(c(=O)o1)[C@H](O)[C@H]1O[C@H]1C2=O`, -0.573. In turn, `COC(=O)[C@@H]1CC[C@H](C)[C@@H](c2ccc(C)cc2)N1C(=O)c1ccc(C=NOC[C@@H](O)COCc2ccco2)cc1` returned a z-score of -1.05. Compound `CO[C@@H]1COC(=O)[C@H](C)NC(=O)[C@@H](C)COC(=O)CCC[C@H]1C` displayed a z-score of -0.276.

For the compound `CC(C)c1ccc(NN2C(C(O)c3ccc4c(c3)OCO4)C=CC3C(=O)N(c4ccccc4)C(=O)C32)cc1` (stereo not drawn), the z-score was -0.467. In turn, `CCOC(=O)[C@H](Cc1ccccc1)NC(=O)CCC1CC(OC(=O)NCc2ccc3c(c2)OCO3)CC2(CCCC(COC(=O)NCc3ccccc3)O2)O1` (stereo partly drawn) registered a z-score of -0.0074. Still for that read-out and setting: the same measure for `CC(C)(C)OC(=O)CC[C@]1(C(=O)NCc2ccccc2)N=C(c2ccc(OCCCO)cc2)O[C@H]1c1ccccc1`: -0.009; for `Cc1ccc(C2CC=C(C(=O)O)CN2S(=O)(=O)c2ccc(C)cc2)cc1` (stereo not drawn): -0.51; for `CC[C@@H](c1ccccc1)n1c(=O)n2n(c1=O)[C@H]1[C@H](O)[C@@H]3O[C@@H]3C(=NOCC=C(C)CCC=C(C)C)[C@H]1CC2`: -0.45. As for `CC(CCC(=O)OC[C@H]1O[C@H](C#Cc2ccccc2)C=C[C@@H]1Oc1ccc(C)cc1)=NOC[C@@H](O)COCc1ccco1`, the z-score turned out to be 0.63.
